# Source: PubChem
# D2 antagonist – D2 dopamine receptor (human) antagonism; P14416; HEK293 TREx D2 cells, calcium flux, dopamine EC80; inhibition, % at 10 µM; 340,000 compounds, 2% hits; in the data active means inhibition above about 30%; inactive means below that, where a call was filed; further: 0% is about no effect
# Target sequence (P14416 whole entry, looked up): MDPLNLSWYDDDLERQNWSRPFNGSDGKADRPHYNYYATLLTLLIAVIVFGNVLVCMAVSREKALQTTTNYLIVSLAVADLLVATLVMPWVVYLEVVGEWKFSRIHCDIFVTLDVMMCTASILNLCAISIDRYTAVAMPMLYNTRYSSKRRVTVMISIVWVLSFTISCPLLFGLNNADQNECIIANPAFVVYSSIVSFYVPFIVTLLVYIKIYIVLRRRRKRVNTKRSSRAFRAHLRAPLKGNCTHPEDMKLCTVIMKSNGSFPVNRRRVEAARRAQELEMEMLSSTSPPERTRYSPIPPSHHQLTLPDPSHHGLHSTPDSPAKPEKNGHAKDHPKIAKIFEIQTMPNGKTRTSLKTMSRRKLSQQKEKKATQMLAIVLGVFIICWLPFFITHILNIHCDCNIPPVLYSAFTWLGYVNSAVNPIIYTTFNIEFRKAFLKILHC
#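 HEK293 T-REx D2 cells, tet-induced, calcium dye no-wash. Cpd pintool add, 180 s kinetic, then EC80 DA, 180 s kinetic. Ca flux read.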
# D2 PAM-1 – positively modulates the human D2 dopamine receptor allosterically; HEK293 T-REx D2, calcium flux, EC20 dopamine potentiation; potentiation, % at 10 µM; 340,000 compounds, 0.34% hits; AID 485347;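 active means potentiation over 3 SD above the plate norm, cut at about 30% in these data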; further: 0% is about no effect
#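 Primary screen. Calcium kinetics in induced HEK293 T-REx D2 cells: compound pre-addition 180 s, EC20 dopamine, 180 s more.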
# D2 PAM-2 – human D2 receptor positive allosteric modulation; 360,000 compounds, 0.23% hits; P14416; potentiation, % (test concentration not listed); DiscoveRx D2 beta-arrestin cells, luminescence, 90 min; 100% = 57 uM dopamine signal; in the data active means potentiation above about 50%
#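 D2 cells co-treated with compound plus 50 nM dopamine (EC20) for 90 min at 37 deg C to detect potentiation. Beta-arrestin recruitment was read as enzyme-fragment luminescence after 1 h at ambient temperature. Full response was set by 57 uM dopamine.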
# D2 ag-1 – activates the human D2 dopamine receptor | activation, % (no concentration beside the values) | 360,000 compounds, 0.084% hits | AID 624465 | DiscoveRx PathHunter D2 beta-arrestin, luminescence, 90 min; 100% = 57 uM dopamine signal | P14416; in the data active means activation above about 40%
#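 DiscoveRx PathHunter D2 beta-arrestin cells (2,100/well) attached overnight, then compound-stimulated 90 min at 37 C in HBSS/10 mM HEPES/0.1% Tween-20 buffer; beta-galactosidase complementation read by luminescence after 1 h at ambient temperature. Dopamine 57 uM final (EC100) as control.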
# D2 ag-2 – activates the human D2 dopamine receptor; AID 485358; 340,000 compounds, 0.53% hits; activation, % at 2 µM; HEK293 T-REx D2 cells, calcium flux agonist mode; P14416;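 active means activation over 3 SD above normal in the single-dose calcium agonist read, cut at about 30% in these data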; further: 0% is about no effect
#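 Tetracycline-induced HEK293 T-REx cells with force-coupled D2 receptor, plated overnight at 30 C, loaded with no-wash calcium dye. After a 10 s baseline, compound was pin-added and calcium flux read kinetically for 180 s; calcium rises flagged agonists.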
# * = called active by the depositor; nt = not tested or not shown. A selection: hits, their analogues and other compounds. The true share with any hit is near 2.4%.
SMILES,D2 antagonist,D2 PAM-1,D2 PAM-2,D2 ag-1,D2 ag-2
Cc1ccc(NC(=O)Cn2nnc(-c3nc(-c4ccncc4)no3)c2N)cc1,nt,2,nt,nt,nt
O=[N+]([O-])c1cc([N+](=O)[O-])c(Oc2cccnc2Br)cc1NN1CCCCC1,35*,-4,4,1,0
O=C(NC1CCCCC1)c1ccc(CS(=O)(=O)Cc2ccccc2F)o1,44*,-1,-4,-1,1
Cc1ccc(N2CCN(C(=O)C3CCN(S(=O)(=O)c4ccc5c(c4)oc(=O)n5C)CC3)CC2C)cc1 (stereo not given),nt,3,nt,nt,-1
O=C(Nc1cc(S(=O)(=O)N2CCOCC2)ccc1N1CCCC1)C1CC1,54*,5,-2,-4,2
COc1ccc(/C=C2\CCCc3c2nc2ccccc2c3C(=O)O)cc1OC,31*,13,nt,nt,184*
COc1ccc(C2(c3ccc(OC)cc3)NC(=O)N(CC(=O)NC(C)C)C2=O)cc1,-14,2,-5,-2,1
CCOc1ccc(OC(=O)c2c(-c3ccccc3Cl)noc2C)cc1,nt,4,nt,nt,1
Cc1ccc(NC(=O)Cn2c(=O)n(CC(=O)NCCc3ccccc3)c(=O)c3ccccc32)cc1,nt,2,nt,nt,nt
C=CCN(CC=C)S(=O)(=O)c1ccc(F)cc1,31*,-13,11,-1,1
Cc1ccc(S(=O)(=O)N2CCC(N3CCN(Cc4ccccc4)C(=O)C3=O)CC2)cc1C,nt,0,nt,nt,-1
O=C(NNC1CCN(Cc2ccccc2)CC1)c1ccccc1,nt,nt,-28,-2,nt
O=C(/C=C/c1ccco1)NCCc1ccccc1,32*,-6,0,-3,0
O=C(CSc1nnc2scc(-c3ccccc3)n12)c1ccc2c(c1)OCCO2,31*,-8,3,0,-1
N#Cc1ccccc1Cn1c(SCC(=O)NCc2ccccc2)nc2ccccc21,nt,nt,nt,nt,-5
COc1ccc(CCNC(=O)c2ccc3c(c2)ncn3-c2ccc(C(C)C)cc2)cc1OC,nt,-5,nt,nt,1
O=C(NCc1ccccc1)c1ccc(N2CCC3(CC2)CC(c2ccccc2)=NO3)c([N+](=O)[O-])c1,-16,-1,11,0,0
Cc1ccc(Cl)cc1N1CCN(C(=O)c2ccc3c(c2)N(Cc2ccccc2F)C(=O)c2ccccc2S3=O)CC1 (stereo not given),nt,-3,nt,nt,0
CC(=O)C1=C(C)NC(C)=C(C(C)=O)C1c1ccccc1,-1,4,8,41*,0
c1ccc(-c2cn(-c3ccccc3)c3[n+]2CCS3)cc1,4,8,-9,-2,-1
Cc1cc(C)c(CN2CCC(n3nccc3NC(=O)c3ccccc3Cl)CC2)cc1C,-8,-19,-46,-6,3
Cc1ccc(N2CCN(C(=O)c3cn(C)c4ccc(S(=O)(=O)N(C)C5CCCCC5)cc4c3=O)CC2C)cc1 (stereo not given),nt,1,nt,nt,0
OC1CCCN(c2c3c(nc4cc(-c5cccc(F)c5)nn24)CCCC3)C1 (stereo not given),47*,0,2,0,0
Cc1cccc(Cn2c(=O)n(-c3ccc(Cl)c(Cl)c3)c(=O)c3c(C)c(C)sc32)c1,nt,-3,nt,nt,0
COc1cccc(-c2ccc3ncnc(NCc4cccc(C)c4)c3c2)c1,-5,-7,nt,nt,0
SMILES,D2 antagonist,D2 PAM-1,D2 PAM-2,D2 ag-1,D2 ag-2
CCOc1ccc(CCNC(=O)c2cc3c(=O)n(CC)c4ccccc4c3s2)cc1OCC,nt,-3,nt,nt,nt
CCN1CCN(C(=O)CS(=O)Cc2nc(-c3ccc(OC)cc3)oc2C)CC1 (stereo not given),40*,-14,-4,-5,0
Cc1cc(OCC(=O)O/N=C(\N)Cc2cccs2)ccc1Br,49*,2,-2,2,0
COc1ccccc1N1CCN(CCCNc2cc(=O)n(C)c(=O)n2C)CC1,64*,-24,-15,-1,58*
Cc1cc2ccccn2c1C(=O)c1ccc([N+](=O)[O-])o1,36*,2,28,7,0
Nc1ccc2oc(-c3ccccn3)nc2c1,-3,50*,0,-3,0
